An excerpt weighted towards active compounds, which were near 21% of everything screened.
Shiga toxin inh – Shiga toxin inhibition. Vero cells, Shiga toxin protein synthesis inhibition reporter. inhibition, % at 38.7 µM. actives 9.2% (n = 290,000). AID 2315; in the data active = inhibition mostly above about 28%, no sharp cut-off; inactive = mostly below about 43%; note: 0% is about no effect
Pf growth 96h – P. falciparum growth inhibition at 96 hours | P. falciparum luciferase reporter growth, 96 h | Potency, µM (highest dose often 28.7 µM), for inactives: top-dose activity change, negative = inhibition, most hits filed as inhibitors | actives 6.9% (n = 320,000); note: potency is the fitted concentration of half-maximal effect; % is set by controls: 0 for no effect and ±100 for the full control effect
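Infected RBCs, 2% Hct / 0.05% parasitemia final; luciferase-reporter P. falciparum; cpd 96 h, 37 C, 5% CO2; luciferase detection reagent; luminescence.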
NS1 function inh – influenza NS1 inhibition. Potency, µM (doses to about 46.1 µM), inactives show at the top dose activity, positive = more growth. actives 0.4% (n = 270,000). AID 2326; calls by dose curve; note: potency is the fitted concentration of half-maximal effect; actives are rising curves; nearly all actives have a fitted effect of over 50% in size
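Recovery from NS1-induced slow growth read by OD600 in budding yeast switched to galactose assay medium (pH 6.0, -URA) at 1:100 dilution. Compound 23 nl per well; the matching strain lacking NS1 serves as control.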
Pf growth 48h – inhibits P. falciparum growth in the first generation, 48 h; actives 5.9% (n = 310,000); Potency, µM (series often up to 28.7 µM), without a hit: at the top dose activity change, negative = inhibition, usual class: inhibitors; P. falciparum luciferase growth in erythrocytes, 48 h; AID 504832; note: potency is the fitted concentration of half-maximal effect; % is set by controls: 0 for no effect and ±100 for the full control effect
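Parasite viability was followed by luminescence of a genomically integrated firefly luciferase. Cultures held 0.1% parasitemia at 2% hematocrit (final), incubated under 5% CO2 at 37 C.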
CHX counter – counter-screen for Shiga toxin inhibitors: cycloheximide protein synthesis inhibition; AID 2314; actives 12% (n = 300,000); max response, %; cell reporter, cycloheximide protein synthesis inhibition counterscreen; in the data active = max response mostly above about 13%, no sharp cut-off; inactive = mostly below about 14%; note: read at 38.3 µM for the half of the compounds with a filed dose; 0% is about no effect
The depositor's hits bear a star; ? = inconclusive; . = no result shown; [ ] = another dose, or the depositor's remark. Unless noted, calls come from the whole dose curve; as a rule, active = well fitted inhibition curve with a large enough effect; inconclusive = small, poorly fitted or top-dose-only effect, or another doubt; inactive = no such curve, though single readings can be large or run the other way.

SMILES	Shiga toxin inh	Pf growth 96h	NS1 function inh	Pf growth 48h	CHX counter
COc1ccc([C@H]2CC(=O)C=C(c3ccc(-c4ccccc4)c(F)c3)C2)cc1	.	35%	.	60%	.
CN(C)S(=O)(=O)c1ccc(N2CCCC2)c(C(=O)Nc2nc(-c3cc(F)ccc3F)cs2)c1	19	?	24%	-15%	-2
COc1ccccc1C(=O)NCC(=O)n1nc(C)cc1C	-7	13µM*	-54%	7%	-1
Cc1cccc(CSCc2ccc(C(=O)NCC3CCCO3)o2)c1 (stereo unspecified)	-5	-10%	.	9%	-7
O=C(NCC1CCCO1)C(=O)c1c[nH]c2ccccc12 (stereo unspecified)	162*	104%	.	69%	27*
O=C(CC1C(=O)NC2CCCCC2N1C(=O)c1ccc([N+](=O)[O-])cc1)Nc1ccccc1 (stereo unspecified)	20	?	0%	?	-4
CCOC(=O)Cc1c(C)nc2c(-c3cccc(Br)c3)c[nH]n2c1=O	-18	9%	-33%	?	-1
Cc1cccc(C(=O)O/N=C(\N)c2ccc(Br)cc2)c1	63	?	-41%	.	56*
Cc1ccc2cc(CCNC(=O)c3ccc(Br)o3)c(=O)[nH]c2c1	-9	.	-36%	-14%	-4
Cc1cc(C)n(CC(=O)n2nc(C)cc2C)n1	-5	10µM*	1%	8%	-1
Fc1ccccc1-c1csc(-c2cccnc2)n1	38*	78%	1%	116%	48*
Cn1ccc(CC(=O)N2CCC(N3CCC(C(=O)N4CCCC4)CC3)CC2)c1	4	2%	6%	27%	5
O=C(Cn1c(-c2ccccn2)nc2ccccc21)N/N=C/c1cccnc1	5	-9%	3%	-9%	-2
CN(CC(=O)NC1CC(C)(C)NC(C)(C)C1)S(=O)(=O)c1cc(Cl)ccc1Cl	-13	41%[5.75 µM]	3%	-16%	1
O=C(Nc1cccc(S(=O)(=O)N2CCCCCC2)c1)C1CCN(C(=O)c2ccc(Cl)cc2)CC1	.	-19%	.	?	.
Cc1ccc(-c2nc(SCC(=O)Nc3cc(S(=O)(=O)N4CCCCC4)ccc3Cl)n[nH]2)cc1	3	?	?	11%	17*
O=C(CCc1ccc(S(=O)(=O)NCCc2ccccc2)cc1)NCc1ccco1	15	-9%	0%	-20%	-1
CCOC(=O)c1c(NC(=O)/C=C/c2ccc(C)o2)sc(C)c1C	-9	0%	5%	29%	-4
CCOC(=O)c1nc(-c2ccccc2)oc1N(C)C	-6	.	-12%	20%	17*
CC1CCN(S(=O)(=O)c2cccc(-c3cn4cc(Cl)ccc4n3)c2)CC1	53*	.	-26%	-2%	12
Cn1nc(-c2ccccc2)c(CSc2ccccc2)c1Cl	26	9.3µM*	-6%	.	2
Cc1ccc(S(=O)(=O)N2CCN(S(C)(=O)=O)C2)cc1	-9	13µM*	4%	7%	1
NS(=O)(=O)c1ccc(N/C=C/C(=O)c2ccc(Br)cc2)cc1	77*	-11%	9%	115%	61*
CCNc1ccc(S(=O)(=O)N(C)C)cc1NCC(=O)Nc1ccccc1Cl	-1	53%	.	23%	5
COc1cc(NS(=O)(=O)c2ccc(NC(=S)NC(=O)c3sc4ccccc4c3Cl)cc2)nc(OC)n1	-6	12µM*	14%	30%	-2
SMILES	Shiga toxin inh	Pf growth 96h	NS1 function inh	Pf growth 48h	CHX counter
O=C(NCC(c1cccs1)N1CCOCC1)c1cc([N+](=O)[O-])cc([N+](=O)[O-])c1 (stereo unspecified)	2	17%	-1%	0%	18*
C=CCn1c(O)c(N=NC(=S)Nc2ccccc2F)c2ccccc21	-7	-11%	.	?	14
O=C1N(Cc2cccnc2)C[C@@H]2C[C@@H](c3cccc(OCc4ccccc4)c3)N3CCC[C@@]123	-6	?	-3%	?	0
CCC(CC)CN1CCN=C1N(C)C	2	0%	-10%	-5%	-1
CCN1CCN(C(=O)C(=O)c2c(C)[nH]c3ccccc23)CC1	-20	33%	.	?	-2
CC(C)CC1c2[nH]c3ccccc3c2CCN1CCCn1cccn1 (stereo unspecified)	-7	13µM*	-9%	?	-2
Cc1cc(N2CCCC2)nc2ccc(NC(=S)NCCCN3CCC(C)CC3)cc12	-4	-24%	.	?	-6
CCN(CC)S(=O)(=O)c1ccc(O)c(C(=O)OCC(=O)N2c3ccccc3CC2C)c1 (stereo unspecified)	13	50%	1%	21%	-3
COc1ccccc1N1CCN(CC(O)c2ccc3cc[nH]c3c2)CC1 (stereo unspecified)	11	-96%	-6%	?	-2
O=C(Nc1nc(-c2ccc(S(=O)(=O)N3CCCC3)cc2)cs1)C1COc2ccccc2O1 (stereo unspecified)	23	-7%	7.9µM*	9.3µM*	5
COc1ccccc1NS(=O)(=O)c1ccc(O)c(C(=O)OCC(=O)N2c3ccccc3CC2C)c1 (stereo unspecified)	15	4%	.	-30%	0
CCN(CC(=O)NCc1cccs1)C(=O)c1ccc(S(=O)(=O)Nc2ccccc2F)cc1	.	7%	.	-25%	.
Cc1c(C(=O)NCc2ccccc2)oc2ccc(S(=O)(=O)N3CCC4(CC3)OCCO4)cc12	-9	51%	?	?	4
COc1ccc(C2(c3ccc(OC)cc3)NC(=O)N(CC(=O)N(C)C)C2=O)cc1	-2	-18%	-9%	3%	-2
COc1cccc(CCC(=O)Nc2cccc(S(=O)(=O)N3CCCC3)c2)c1OC	.	8.3µM*	.	9.3µM*	.
Cc1cc(CSCc2ccc(Cl)cc2)no1	24	97%	-8%	21%	23*
CC(=O)c1ccc(OC(=O)Cc2cccc3ccccc23)cc1	-9	1%	-39%	0%	-3
COc1cc(CCCN2CCNC[C@@H]2Cc2ccc(O)cc2)cc(OC)c1OC	.	7%	.	?	.
CCc1ccccc1Nc1nn2c(=O)c3ccc(C(=O)NCCCOC(C)C)cc3nc2s1	.	?	.	13µM*	.
COc1cc2c(-c3ccc(O)cc3)nc3c(c(C)nn3-c3ccccc3)c2cc1OC	-19	34%	1%	15µM*	-1
O=C(NCCCN1CCN(CCCNC(=O)c2cc([N+](=O)[O-])ccc2Cl)CC1)c1cc([N+](=O)[O-])ccc1Cl	-7	?	3%	4.7µM*	-2
CSc1cccc(NC(=O)CSc2nc3ccccc3o2)c1	63*	40%	-59%	-5%	40*
Cc1cccc(C)c1OC(=O)CSc1nnc(-c2ccccc2O)o1	-13	30%	3%	.	11
Cc1onc(-c2ccccc2)c1C(=O)N/N=C/c1ccccc1OC(C)C	-25	-3%	28%	9%	6
Cc1nnc(N/N=C/c2ccco2)n1N	-3	28%	.	-22%	3
CCOC(=O)N1CCN(Cc2nc3c(c(=O)[nH]c(=O)n3C)n2Cc2cc(C)ccc2C)CC1	-10	-5%	-13%	13µM*	-3
C[N+]1(C2CCC3CCCC2C3O)CCCC1 (stereo unspecified)	-15	?	-15%	?	0
N=c1c2c(n(Cc3ccc(Cl)cc3)c3c1CCC3)CCC2	-5	25%	-23%	0.21µM*	-5

High-throughput results (PubChem BioAssay)
